Reference: PubChem BioAssay
Unmarked numbers belong to inactive results. Calls of active or inactive are those of the source. Cut-off read from the data, not from the text of the source, unless noted: active = inhibition above about 30%; inactive = the rest.

Key:
[1] = biological target: Nuclear receptor coactivator 3 (Homo sapiens) (UniProt Q9Y6Q9); experiment: SRC3 coactivator transcriptional activity inhibitors, confirmation, cell-based, luminescence, quadruplicate (AID 588792;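 active = mean inhibition over 43.08%, the solvent-only control mean plus 3 SD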;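 note: 0% = DMSO treated cells and 100% = gossypol at 36 µM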); conditions: HEK293 GAL4-SRC3 luciferase reporter, at 3.6 µM, active compounds read high
[2] = tested on: transactivating tegument protein VP16 (Human herpesvirus 1), Gal4-VP16 luciferase reporter; experiment: VP16 transactivation inhibitors, counter-screen for SRC3 inhibitor project, cell-based, luminescence, high throughput (AID 588794); conditions: mammalian cells, VP16-driven luciferase reporter luminescence; at 3.6 µM; active compounds read high

Sequence of Nuclear receptor coactivator 3 (Homo sapiens) (Q9Y6Q9 whole entry, looked up, the tested form may be a part): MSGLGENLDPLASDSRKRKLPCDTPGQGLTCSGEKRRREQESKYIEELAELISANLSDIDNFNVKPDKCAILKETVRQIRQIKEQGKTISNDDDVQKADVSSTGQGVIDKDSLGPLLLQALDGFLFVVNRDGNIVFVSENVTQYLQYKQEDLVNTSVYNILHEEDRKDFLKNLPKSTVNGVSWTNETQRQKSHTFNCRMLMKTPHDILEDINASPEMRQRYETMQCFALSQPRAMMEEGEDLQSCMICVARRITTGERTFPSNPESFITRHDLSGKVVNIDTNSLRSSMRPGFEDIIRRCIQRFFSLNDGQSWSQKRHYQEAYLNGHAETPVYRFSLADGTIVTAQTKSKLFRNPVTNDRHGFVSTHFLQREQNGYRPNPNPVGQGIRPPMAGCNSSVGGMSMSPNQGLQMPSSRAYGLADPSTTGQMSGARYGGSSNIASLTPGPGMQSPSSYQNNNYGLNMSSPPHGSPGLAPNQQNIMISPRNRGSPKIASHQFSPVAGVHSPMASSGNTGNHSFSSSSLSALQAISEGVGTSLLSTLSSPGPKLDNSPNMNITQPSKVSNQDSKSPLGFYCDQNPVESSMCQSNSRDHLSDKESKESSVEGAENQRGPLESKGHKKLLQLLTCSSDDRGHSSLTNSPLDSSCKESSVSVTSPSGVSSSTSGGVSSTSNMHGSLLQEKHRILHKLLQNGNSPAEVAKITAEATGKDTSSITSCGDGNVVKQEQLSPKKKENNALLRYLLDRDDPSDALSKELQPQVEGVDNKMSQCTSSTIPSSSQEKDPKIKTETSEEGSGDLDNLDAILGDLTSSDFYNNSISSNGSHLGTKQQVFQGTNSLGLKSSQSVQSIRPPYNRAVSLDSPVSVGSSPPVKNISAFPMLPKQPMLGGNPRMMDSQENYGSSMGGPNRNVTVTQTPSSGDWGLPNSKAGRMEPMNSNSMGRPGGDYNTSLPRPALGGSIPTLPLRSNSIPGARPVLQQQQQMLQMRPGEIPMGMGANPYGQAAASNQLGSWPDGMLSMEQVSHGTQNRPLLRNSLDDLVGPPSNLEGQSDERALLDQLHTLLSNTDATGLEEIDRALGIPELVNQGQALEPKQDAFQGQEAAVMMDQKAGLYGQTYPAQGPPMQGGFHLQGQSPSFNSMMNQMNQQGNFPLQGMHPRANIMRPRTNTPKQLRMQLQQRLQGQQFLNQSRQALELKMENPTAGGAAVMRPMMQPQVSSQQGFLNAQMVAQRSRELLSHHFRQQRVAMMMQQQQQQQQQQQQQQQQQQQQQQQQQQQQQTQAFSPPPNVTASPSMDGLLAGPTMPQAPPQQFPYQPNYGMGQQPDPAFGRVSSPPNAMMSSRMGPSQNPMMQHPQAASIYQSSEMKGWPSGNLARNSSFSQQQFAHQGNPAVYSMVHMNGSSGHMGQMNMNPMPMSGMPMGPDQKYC

SMILES	inhibition [1] [%]	inhibition [2]
Cc1nc(SCC(=O)NCc2ccc3c(c2)OCO3)c(C#N)c2c1CCCC2	-21.9	-7.85%
CC(C)c1nc(Cl)c(C#N)c2c1CCCC2	26	37% (active)
Cn1nc(C(F)(F)F)c(-c2ccccc2)c1NC(=O)c1cccnc1	18.6	11.4%
O=C(c1ccc(S(=O)(=O)Nc2cccc(C(F)(F)F)c2)cc1)N1CCC1	-2.7	-5.66%
C=CCc1cccc(/C=N/NC(=O)CCC(=O)Nc2ccc(F)cc2)c1O	26.2	21.1%
CC(=O)Nc1nc(C)c(-c2csc(Nc3cccc([N+](=O)[O-])c3)n2)s1	7.09	-11.4%
C#CCOCCOCCOCCNc1nc(N2CCN(C(=O)Cn3cc(CCCN=C(N)N)nn3)CC2)nc(N2CCN(C(=O)[C@H](C)n3cc(CCCN=C(N)N)nn3)CC2)n1	3.42	0.02%
Cc1ccccc1NC1=NCC(c2ccc([N+](=O)[O-])cc2)S1 (centres undefined)	18	-2.52%
COCCN(CCOC)S(=O)(=O)c1ccc(C(=O)Nc2nc3c(s2)CCc2ccccc2-3)cc1	0.71	0.01%
CC(=O)c1c(C)[nH]c(C(=O)CSc2nc3ccccc3n2C)c1C	2.74	11.8%
Clc1ccc(SCc2cc(N3CCOCC3)nc(-c3ccccn3)n2)cc1	-5.99	1.33%
Cc1sc2ncnc(Sc3nnnn3-c3ccccc3)c2c1C	0.37	-6.56%
O=C(N/N=C/c1c(O)ccc2ccccc12)c1ccc(CO)nc1	26.3	41.3% (active)
COc1ccc(-c2cc(C(=O)NNC(=S)NC(=O)c3c(-c4ccccc4)noc3C)[nH]n2)cc1	6.16	-3.86%
O=C(CNc1cccc([N+](=O)[O-])c1)N/N=C/c1ccc([N+](=O)[O-])o1	32.3	14.3%
Cc1oc(S(=O)(=O)N(C)C)cc1C(=O)Nc1ccc(Cl)cc1	-1.4	8.66%

SMILES	inhibition [1] [%]	inhibition [2]
CCc1ccc(OCC(=O)NC(NC(=S)Nc2ccc(Cl)cc2)C(Cl)(Cl)Cl)cc1 (centres undefined)	-0.7	0.6%
CNC(=O)c1ccc(-c2sc3nc(N4CCOCC4)c4c(c3c2N)CC(C)(C)OC4)o1	3.63	-22.1%
Cc1cccc(C)c1-n1c(C)cc(/C=N\NC(=O)CC(=O)NC2CCCCC2)c1C	-17.4	-15.1%
O=C(C1=C(O)C(=O)N(CCN2CCOCC2)C1c1cccc([N+](=O)[O-])c1)c1cccs1 (centres undefined)	-8.15	-1.72%
CCC(C)c1ccc(NC(=S)N2CCN(C(=O)C3CCCO3)CC2)cc1 (centres undefined)	8.54	-1.88%
COc1ccc(N/N=C2/CCCCC2=O)cc1	-38.4	21%
O=C(N/N=C/c1cc(Br)ccc1OC(=O)c1ccc(Br)cc1)c1ccncc1	20.5	28%
N#CCc1ccc(NC(=O)c2ccc(S(=O)(=O)N3CCOCC3)cc2)cc1	-11.6	-6.42%
CCN(C(=O)c1cnc(OC)cc1C(F)(F)F)c1ccc(Cl)cc1	9.44	4.62%
O=C1N(c2cccc(Cl)c2)C(c2ccc(Cl)cc2)N2CCCN12 (centres undefined)	3.22	-0.24%
CC1CCCCC1NC(=O)Cn1cnc2ccccc2c1=O (centres undefined)	10.5	-4.34%
Cc1ccc(-n2cccn2)c(CN2CCCC(C(=O)c3sccc3C)C2)c1 (centres undefined)	18.9	32.1% (active)
COc1cc(C(=O)NC2CCCc3c2cnn3-c2ccccc2F)cc(OC)c1OC (centres undefined)	2.41	21%
O=C(Nc1cccc2ccccc12)OC1C=CS(=O)(=O)C1 (centres undefined)	25.6	15.6%
COc1ccc(-c2cc(C(=O)N3CCN(c4ncccn4)CC3)c3ccccc3n2)c(OC)c1	0.79	-9.7%
COc1cc2[nH]c3c(Cl)ncnc3c2cc1OC	32.2	16.2%
